# Where a name gives a salt, the structure may show the parent alone. Unmarked numbers belong to inactive results.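 Rule for the calls: active = normalised median growth AUC below 0.1 of DMSO control; inactive = AUC 0.1 or higher.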
# Experiments:
# Assay in all cases: growth AUC normalised to DMSO control (median) (fraction of control); higher = less growth inhibition, active = hit call of the paper
# Details in all cases: 20 µM
# P. vulgatus RND KO = test system: P. vulgatus RND KO
# How it was run: (§1)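 Area under the growth curve, calculated by the trapezoidal rule up to entry into stationary phase, was normalised to vehicle wells on the same plate. Strains had been passaged twice overnight without oxygen and then grown in mGAM in 96-well plates from OD578 0.01, each with an approved-drug library compound at 20 μM in 1% DMSO. OD578 was read hourly over 24 h in an anaerobic incubator, and the median of three biological replicates is given.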
# P. vulgatus WT = test system: P. vulgatus WT
# How it was run: as §1
# [1] = test system: S. enterica typhimurium WT
# How it was run: as §1
# [2] = test system: S. enterica typhimurium tolC KO
# How it was run: as §1
# 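Note: active when median AUC fell below 0.1.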
Structure (SMILES),growth AUC normalised to DMSO control (P. vulgatus RND KO),growth AUC normalised to DMSO control (P. vulgatus WT),growth AUC normalised to DMSO control [1],growth AUC normalised to DMSO control [2]
CC[C@@H]([C@H](C)O)n1ncn(-c2ccc(N3CCN(c4ccc(OC[C@@H]5CO[C@@](Cn6cncn6)(c6ccc(F)cc6F)C5)cc4)CC3)cc2)c1=O [Posaconazole hydrate],0.87,0.875,1.01,0.979
COc1c(O)cc2c(c1O)[C@@H]1O[C@H](CO)[C@@H](O)[C@H](O)[C@H]1OC2=O [Bergenin],1.04,1.01,1.02,0.995
CN(C/C=C/C#CC(C)(C)C)Cc1cccc2ccccc12 [Terbinafine],1.01,0.998,1.01,0.928
CN(C)CCc1c[nH]c2ccc(Cn3cncn3)cc12 [Rizatriptan benzoate],1.02,1.03,1,0.994
CCCCCOC(=O)Nc1nc(=O)n([C@@H]2O[C@H](C)[C@@H](O)[C@H]2O)cc1F [Capecitabine],0.987,0.998,0.982,0.994
CNC(=O)OCc1cccc(COC(=O)NC)n1 [Pyricarbate],1.03,1.08,1.01,0.999
O=c1[nH]c(=O)n([C@H]2C[C@H](O)[C@@H](CO)O2)cc1/C=C/Br [Brivudine],1.02,1.01,1,1.01
CC(C)Nc1cccnc1N1CCN(C(=O)c2cc3cc(NS(C)(=O)=O)ccc3[nH]2)CC1 [Delavirdine],1.02,1.07,1.02,0.98
N=c1ccn2c(n1)O[C@H]1[C@H](O)[C@@H](CO)O[C@H]12 [Ancitabine hydrochloride],0.971,0.978,1.01,0.991
COc1ncnc(NS(=O)(=O)c2ccc(N)cc2)c1OC [Sulfadoxine],0.981,0.982,0.99,0.993
CC(=O)N[C@H]1[C@H]([C@H](O)[C@H](O)CO)OC(C(=O)O)=C[C@@H]1NC(=N)N [Zanamivir],1.06,1.1,1,1.02
CCCCC1=NC2(CCCC2)C(=O)N1Cc1ccc(-c2ccccc2-c2nnn[nH]2)cc1 [Irbesartan],0.985,1,1.01,0.987
CCCCOC(=O)c1ccccc1Nc1cccc(C(F)(F)F)c1 [Ufenamate],1.02,0.978,0.998,0.992
CC(C)C[C@H](NC(=O)[C@@H](O)[C@H](N)Cc1ccccc1)C(=O)O [Ubenimex],0.448,0.535,1,0.992
Nc1ccc2cc3ccc(N)cc3nc2c1 [Proflavine hemisulfate],0.996,0.995,0.955,0.91
CN(C)c1ccc2nc3ccc(=[N+](C)C)cc-3sc2c1 [Methylene blue],1,1.02,0.98,0.862
CCC(=O)c1c(O)cc(O)cc1O [Flopropione],0.985,0.986,0.999,0.994
CC1(C)S[C@@H]2[C@H](NC(=O)C(c3ccccc3)S(=O)(=O)O)C(=O)N2[C@H]1C(=O)O (stereo not given in full) [Sulbenicillin sodium salt],0.00728 (active),0.00538 (active),0.116,0.00823 (active)

Structure (SMILES),growth AUC normalised to DMSO control (P. vulgatus RND KO),growth AUC normalised to DMSO control (P. vulgatus WT),growth AUC normalised to DMSO control [1],growth AUC normalised to DMSO control [2]
CCc1ccc(C(=O)C(C)CN2CCCCC2)cc1 (stereo not given) [Eperisone Hydrochloride],1.03,1.04,1,0.989
COc1ccc(-c2ccc3cc(C(=O)O)ccc3c2)cc1C12CC3CC(CC(C3)C1)C2 [Adapalene],1.03,1,0.988,1.01
CC(C(=O)O)c1ccc(N2CC=CC2)c(Cl)c1 (stereo not given) [Pirprofen],1.08,1.06,1,1
COc1cccc2c1C(=O)c1c(O)c3c(c(O)c1C2=O)C[C@@](O)(C(=O)CO)C[C@@H]3O[C@H]1C[C@H](N)[C@@H](O)[C@H](C)O1 [Epirubicin hydrochloride],1.02,0.961,1,0.0212 (active)
Cc1nc(=O)c2cc(CN(C)c3ccc(C(=O)N[C@@H](CCC(=O)O)C(=O)O)s3)ccc2[nH]1 [Raltitrexed],1.04,0.997,1,0.991
CCOC(=O)O[C@]1(C(=O)OCCl)CC[C@H]2[C@@H]3CCC4=CC(=O)C=C[C@]4(C)[C@H]3[C@@H](O)C[C@@]21C [Loteprednol etabonate],0.853,0.862,1.01,0.953
COc1cc(Nc2c(C#N)cnc3cc(OCCCN4CCN(C)CC4)c(OC)cc23)c(Cl)cc1Cl [Bosutinib],1,0.947,1,0.98
O=C(O)CSCC(=O)NC1CCSC1=O (stereo not given) [Erdosteine],1.02,1.04,1,0.999
C/C(=C(\CCOC(=O)c1ccccc1)SS/C(CCOC(=O)c1ccccc1)=C(/C)N(C=O)Cc1cnc(C)nc1N)N(C=O)Cc1cnc(C)nc1N [Bisbentiamine],1.02,1.07,1.01,0.999
CC[C@H]1OC(=O)C[C@@H](O)[C@H](C)[C@@H](O[C@@H]2O[C@H](C)[C@@H](O[C@H]3C[C@@](C)(O)[C@@H](O)[C@H](C)O3)[C@H](N(C)C)[C@H]2O)[C@@H](CC=O)C[C@@H](C)C(=O)/C=C/C(C)=C/[C@@H]1CO[C@@H]1O[C@H](C)[C@@H](O)[C@@H](OC)[C@H]1OC [Tylosin],0.015 (active),0.0123 (active),0.997,0.721
CCCC(=O)OCOC(=O)C1=C(C)NC(C)=C(C(=O)OC)C1c1cccc(Cl)c1Cl (stereo not given) [Clevidipine],0.986,0.992,0.98,1
Cc1cc(C#N)cc(C)c1Oc1nc(Nc2ccc(C#N)cc2)nc(N)c1Br [Etravirine],1.03,1.02,1.01,1.01
O=C(O)CCNC(=O)c1ccccc1 [Betamipron],1,1.04,0.998,0.807
N[C@@H](Cc1c[nH]c2ccccc12)C(=O)O [L-Tryptophan],1,1.03,0.994,0.989
O=C1CC[C@@H](C(=O)N2CSC[C@H]2C(=O)O)N1 [Pidotimod],0.991,0.993,1,0.991
CCOC(=O)c1c(N)sc2c1CCN(Cc1ccccc1)C2 [Tinoridine hydrochloride],0.91,0.852,0.989,0.969
C=C1CC[C@H](O)C/C1=C/C=C1\CCC[C@]2(C)[C@@H]([C@H](C)CCCC(C)C)CC[C@@H]12 [Cholecalciferol],1.05,1.07,0.999,0.982
